# sEH act: soluble epoxide hydrolase (human) activation. P34913. purified human sEH enzymatic activity, activator screen. activation, % at 2 µM. 91,000 compounds, 0.04% hits; in the data active = activation above about 37%
# CYP2C9 act: increases human cytochrome P450 2C9 activity | activation factor at 5 µM | recombinant CYP2C9, luciferin-H conversion, luminescence; stronger effect = higher value; factor 1 = untreated enzyme, 0 = blocked | 96,000 compounds, 1.4% hits;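 active = activation factor of 2 or more for CYP2C9 at a 5 µM dose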
# CYP2C19 act: activators of human cytochrome P450 2C19; P33261; AID 1025; 96,000 tested, under 10 active; recombinant CYP2C19, luciferin-H EGE luminescence; stronger effect = higher value; 0 = fully inhibited enzyme, 1 = untreated enzyme; activation factor at 5 µM;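 active = activation factor of at least 2 at 5 µM in the primary screen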
# Target sequence (P33261 whole entry, looked up): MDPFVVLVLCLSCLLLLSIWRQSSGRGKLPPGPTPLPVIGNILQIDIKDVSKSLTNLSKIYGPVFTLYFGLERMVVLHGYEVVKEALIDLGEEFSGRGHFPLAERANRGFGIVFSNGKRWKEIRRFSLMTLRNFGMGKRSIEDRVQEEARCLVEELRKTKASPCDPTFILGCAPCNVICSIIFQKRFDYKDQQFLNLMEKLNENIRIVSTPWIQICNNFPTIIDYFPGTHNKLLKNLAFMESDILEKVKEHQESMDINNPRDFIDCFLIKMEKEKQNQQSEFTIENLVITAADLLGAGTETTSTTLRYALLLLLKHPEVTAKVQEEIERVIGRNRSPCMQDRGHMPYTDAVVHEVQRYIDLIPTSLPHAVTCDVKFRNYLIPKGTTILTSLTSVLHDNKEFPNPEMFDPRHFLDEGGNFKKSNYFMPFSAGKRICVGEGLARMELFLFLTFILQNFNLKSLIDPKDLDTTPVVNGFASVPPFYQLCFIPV
# sEH inhibitor: inhibitors of human soluble epoxide hydrolase; 91,000 compounds, 0.34% hits; AID 707; inhibition, % at 2 µM; P34913; recombinant human sEH enzymatic activity assay; in the data active = inhibition above about 80%
# CYP2C19 inh: blocks human cytochrome P450 2C19. P33261. CYP2C19 Supersomes, luciferin-H EGE luminescence, 30 min. inhibition, % at 5 µM. 96,000 compounds, 21% hits. AID 778;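 active = CYP2C19 inhibition above a set limit at 5 µM in the primary screen, cut at about 50% in these data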
# CYP2C9 inhib: human CYP2C9 inhibition. CYP2C9 Supersomes, luciferin-H conversion, luminescence. inhibition, % at 5 µM. 96,000 compounds, 20% hits;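 active = blocking of liver enzyme CYP2C9 beyond about 50% at 5 µM, limit read from the data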
# Hits are given with their value; . = inactive; / = not tested or not shown. A selection: hits, their analogues and other compounds. The true share with any hit is near 27%.
SMILES,sEH act,CYP2C9 act,CYP2C19 act,sEH inhibitor,CYP2C19 inh,CYP2C9 inhib
CCCCc1ccc(Nc2ncnc3nc[nH]c23)cc1,.,.,.,.,53,.
O=C(O)Cc1ccc(C(=O)c2cccs2)s1,.,.,.,.,.,.
CC(C)(Oc1ccc(Cl)cc1)C(=O)Nc1cccnc1,.,.,.,.,52.1,.
Cc1ccc(NC(=O)c2ccc(Cl)c(N3C(=O)C=CC3=O)c2)cc1,.,.,.,.,.,62
O=S(=O)(c1ccccc1)n1ccc2ccccc21,.,2.4,.,.,.,.
CCn1c(NC(=O)c2cccs2)c(-c2cccs2)c(=O)c2ccccc21,.,.,.,.,.,93.4
COc1cccc(-n2c(Cc3cc(=O)[nH]c(=O)[nH]3)nnc2SCC(=O)N2CCCCC2)c1,.,.,.,.,.,.
CCCSC1=C(C#N)C(c2cccnc2)C(C(=O)OCC)=C(c2ccccc2)N1 (centres undefined),.,.,.,.,.,61.7
CCN(CC)C(=O)c1ccc(CS(=O)(=O)c2ccc(OC)cc2)o1,.,/,/,.,/,/
Cc1sc(CO)c(Sc2ccccc2)c1C(=O)O,.,/,/,.,/,/
COCc1nnc(SCC(=O)Nc2cccc(Cl)c2C)n1-c1ccccc1,.,.,.,.,84,.
Cc1nc(-c2ccccc2)nc2[nH]c(=O)n(-c3ccccc3)c(=O)c12,.,.,.,.,.,.
Cc1nc(Oc2ccc(Cl)cc2)c2oc3ccccc3c2n1,.,.,.,.,.,.
Cc1ccccc1-n1c(SCC(N)=O)nc2sc(-c3ccccc3)cc2c1=O,.,.,.,.,63,84
COCCSc1nc2sc3c(c2c(=O)n1-c1ccccc1)CCN(C)C3,.,.,.,.,98,.
COc1ccc(C(=O)C2CCN(C(=O)c3ccco3)CC2)cc1,/,.,.,/,51,.
Cc1ccc(C(=O)N2CCN3C(=O)c4ccccc4C23c2ccc(Cl)cc2)cc1 (centres undefined),.,.,.,.,86,.
COc1cccc(N2CCN(C(=O)CCn3c(=S)[nH]c4cc5c(cc4c3=O)OCO5)CC2)c1,/,.,.,/,.,.
Cc1ccccc1OCC(=O)Nc1ccccc1CO,.,.,.,.,72,.
CC(C)CCn1c(CN2CCN(Cc3ccccc3)CC2)nc2c1c(=O)[nH]c(=O)n2C,/,.,.,/,.,.
Nc1nc(SCc2c(Cl)cccc2Cl)n[nH]1,.,.,.,.,.,.
Cc1cnc(NC(=O)CSc2ncc(-c3ccccc3)n2Cc2ccco2)s1,.,.,.,.,.,73
Cn1cccc1Cc1nnc(SCC(=O)Nc2ccc3c(c2)OCCO3)n1CCc1ccccc1,.,.,.,.,.,.
COC(=O)C1=C(C)N2C(=O)CSC2=NC1c1ccc2c(c1)OCO2 (centres undefined),/,.,.,/,65,50
COC1Cc2ccccc2N(C(=O)N2CCN(CCO)CC2)c2ccccc21 (centres undefined),.,.,.,.,.,.
SMILES,sEH act,CYP2C9 act,CYP2C19 act,sEH inhibitor,CYP2C19 inh,CYP2C9 inhib
COC(=O)c1cc(OC)c(OC)cc1NC(=O)Nc1ccc(OC)cc1OC,.,.,.,.,68,84
CCCCCc1c(C)nc(N2CCOCC2)[nH]c1=O,.,.,.,.,.,.
Cc1ccccc1N/C(=C(/C(Cl)=C(Cl)Cl)[N+](=O)[O-])n1nnc2ccccc21,.,.,.,.,.,.
CC(C)Oc1ccc(/C=N/NC(=O)C(CSCc2ccccc2)NC(=O)c2ccc([N+](=O)[O-])cc2)cc1 (centres undefined),.,/,/,.,/,/
Cc1c(Cl)cccc1N(CC(=O)NC1CCCCC1)S(C)(=O)=O,/,.,.,/,.,70.4
Cc1cc(C)c2[nH]c(=O)c(C(c3nnnn3CC3CCCO3)N3CCCC(C)C3)cc2c1 (centres undefined),.,.,.,.,.,.
COC(=O)C1=C(C)Nc2nnnn2C1c1cc(OC)ccc1OC (centres undefined),.,.,.,.,.,61
O=C(NCc1ccc2c(c1)OCO2)c1cc(-c2ccccc2Cl)on1,.,.,.,.,.,.
COc1ccc(-c2cnc(SCC(=O)Nc3cc(C)on3)n2Cc2ccco2)cc1,.,.,.,.,61,88
CCC(C)C(=O)N1CCc2cc(-c3csc(N)n3)ccc21 (centres undefined),.,.,.,.,78,70
CCOC(=O)N1CCC(Nc2c(NCCCN(C)Cc3ccccc3)c(=O)c2=O)CC1,/,.,.,/,.,.
CC(C)COC(=O)NCCOC(=O)Nc1cccc(Cl)c1,.,.,.,.,95,80
Cc1cccc(NC(=O)CSc2nc3ccccc3c3nc(CCc4c(C)n[nH]c4C)nn23)c1,.,.,.,.,66,88
Cc1ccc(-c2nnc(N3CCN(C(=O)COc4ccccc4)CC3)c3ccccc23)cc1,.,.,.,.,79,87
CCOc1ccccc1N1CCN(C(=O)c2cccc(-c3ccc(O)cc3)c2)CC1,.,.,.,.,74,87
CN(C)N=Nc1ccc(S(=O)(=O)N2CCSC2C(=O)O)cc1 (centres undefined),.,/,/,.,/,/
CN(C)c1ccc(C(c2nnnn2C(C)(C)C)N2CCN(C(=O)c3ccco3)CC2)cc1 (centres undefined),.,.,.,.,61,.
Nc1nnc(SCc2ccc(F)cc2)s1,.,.,.,.,69.9,.
Cc1nnc(SCC(=O)Nc2nsc(-c3ccc(Cl)cc3)n2)s1,.,.,.,.,.,.
CCN1CCN(Cc2cc(=O)oc3ccc(Cl)cc23)CC1,.,.,.,.,.,.
CCOc1cc(S(=O)(=O)Nc2cc(C)cc(C)c2)ccc1Cl,.,2,.,.,98,.
COc1ccc(/C=C/C(=O)NC(=S)NCCc2ccc(OC)c(OC)c2)cc1,.,.,.,.,.,.
COc1cccc2cc(/C(C)=N/Nc3nc(-c4cc(C)ccc4C)cs3)c(=O)oc12,.,.,.,.,.,.
NC(=O)CSc1nnc(C2CC2)n1Cc1ccccc1,.,.,.,.,.,.
O=C(Nc1nc(-c2cc(Cl)sc2Cl)cs1)c1ccccc1,.,.,.,.,.,.
SMILES,sEH act,CYP2C9 act,CYP2C19 act,sEH inhibitor,CYP2C19 inh,CYP2C9 inhib
O=C(Cc1ccccc1)Nn1cnc2ccccc21,.,.,.,.,.,.
COc1ccc(CN2CCOCC2)cc1,.,.,.,.,.,.
C1CSC2(N1)C1CC3CC2CC(C1)C31NCCS1 (centres undefined),.,.,.,.,.,.
CCn1c(-c2cc(-c3ccc(OC(C)C)cc3)nc3ccccc23)n[nH]c1=S,.,.,.,.,74,96
COc1ccc(S(=O)(=O)N2CCSC2c2ccc(N)cc2)cc1 (centres undefined),.,.,.,.,97,.
COc1ccc(F)cc1S(=O)(=O)Nc1ccc(C)cc1,.,.,.,.,.,57
